# Results filed as inconclusive are left out. Where a call stands in place of a potency, no number is given. Calls of active or inactive are those of the source. Unless noted, calls follow the shape of the dose curve; as a rule, active = well fitted curve in the direction sought with a large enough effect; inconclusive = small, poorly fitted or top-dose-only effect, or another doubt; inactive = no such curve, though single readings can be large; an effect the other way counts as inactive or inconclusive.
# Tests used:
# [1] = NCATS anti-infectives library activity on HEK293 viability as a counter-qHTS vs the C. elegans viability qHTS (AID 1745854);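 also: HEK293 cells exposed to compounds for 24 hr before the viability read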
# Procedure, shortened: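 Counter-screen for cytotoxicity: HEK293, 24 hr, 37C, compounds up to 41.7 uM final (a dilution series, 1:5). Readout CellTiter-Glo luminescence, 10 min RT. Digitonin control, 83.3 uM final.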
# [2] = target: Catechol O-methyltransferase (Homo sapiens) (UniProt P21964); assay: Confirmatory Screen for Target Class Profiling of Small Molecule Inhibitors of Methyltransferases (AID 1745852; calls by dose curve; also: potency is read from the fitted curve at half-maximal effect); settings: MTase-Glo luminescence, SAH detection, recombinant enzyme; measured here: COMT max response; stronger effect = lower value
# [3] = target: Guanidinoacetate N-methyltransferase (Homo sapiens) (UniProt Q14353); assay: as above; settings: activity change, negative = inhibition: at 57.3 µM (top of the series) unless noted
# [4] = target: Nicotinamide N-methyltransferase (Homo sapiens) (UniProt P40261); assay: as above; settings: MTase-Glo luminescence, SAH detection, recombinant enzyme; measured here: NNMT max response; stronger effect = lower value
# [5] = target: Phenylethanolamine N-methyltransferase (Homo sapiens) (UniProt P11086); assay: as above; settings: MTase-Glo luminescence, SAH detection, recombinant enzyme; measured here: PNMT max response; stronger effect = lower value
# [6] = qHTS drug screen for cell cycle checkpoint inhibitors in PARPi-resistant BRCA-mutant ovarian cancer cell lines. (AID 1963452; calls by dose curve); settings: PEO1/OlaR viability, CellTiter-Glo luminescence, 96 h, stronger effect = lower value
# Procedure, shortened: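 PEO1, PEO4 and PEO1/OlaR ovarian cancer cells, 600 per well, exposed 96 h at 37C to a dilution series. Viability read by CellTiter-Glo luminescence, normalized to DMSO and empty wells; activity summarized as Z-AUC.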
# [7] = AP1 Signaling Pathway (AID 357; active = well fitted curve in either direction with a large enough effect, not every such curve was filed as active;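 also: ME-180 reporter cells stimulated with EGF at its EC50 level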); settings: ME-180 AP-1-bla reporter, EGF-induced, beta-lactamase ratio, 5 h; at 7.69 µM (top of the series) unless noted
# Procedure, shortened: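 Beta-lactamase reporter under AP-1 response element, ME-180 background. Stimulus: EC50 EGF. Compound exposure 5 h, 37 °C. Detection: CCF4, 2.5 h RT, 460/530 nm. Values: AC50 from titration.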
# [8] = target: Cytochrome P450 1A2 (Homo sapiens) (UniProt P05177); assay: p450-cyp1a2 (AID 410; calls by dose curve)
# Procedure, shortened: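 O-Demethylation of luciferin 6' methyl ether by human CYP1A2 is monitored as luciferase luminescence. Substrate sits at Km (100uM); enzyme is 20nM. Values are scaled to 57 uM furafylline as maximal inhibition.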
# [9] = NFAT Signaling Pathway (AID 444; active = well fitted curve in either direction with a large enough effect, not every such curve was filed as active;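 also: carbachol stimulus at about its EC50 of 1 µM final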); settings: Jurkat NFAT-bla M1, carbachol, beta-lactamase ratio, 5 h; at 7.69 µM (top of the series) unless noted
# Procedure, shortened: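 Jurkat cells with NFAT-driven β-lactamase reporter and co-expressed M1 receptor, stimulated with carbachol (final 1 uM, ~EC50), compound titration, 5 h at 37 °C. CCF4 loaded 1 h at RT; 460/530 nm ratio gave %activity and AC50.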
# [10] = target: Glucocorticoid receptor (Homo sapiens) (UniProt P04150); assay: GR-GFP Redistribution (AID 450;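 active = compounds whose dose series gives a full or clear partial fitted curve of increased nuclear translocation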; also: potency is read from the fitted curve at half-maximal effect); settings: U2OS GR-GFP nuclear translocation, laser cytometry, 2 h
# [11] = target: Glucocorticoid receptor (Homo sapiens) (UniProt P04150); assay: GR-EFC Redistribution (AID 451; calls by dose curve; also: potency is read from the fitted curve at half-maximal effect); settings: CHO-K1 GR-EFC translocation, beta-gal luminescence, 2 h
# Procedure, shortened: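 CHO-K1 cells expressing nuclear EA and GR-ED fragments of b-gal; compounds titrated up to 46 uM final, 2 h at 37 C. GR nuclear translocation read as complemented b-gal luminescence after 1 h RT detection.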
# [12] = target: 3',5'-cyclic-AMP phosphodiesterase 4B (Homo sapiens) (UniProt Q07343); assay: qHTS Assay for Inhibitors of PDE-IV (AID 607; active = well fitted activation curve with a large enough effect in the main read-out, with a control signal flat, not every such curve was filed as active)
# Procedure, shortened: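 ACTOne HEK293 cells carry a modified cAMP-gated CNG channel and express endogenous PDE4; plated 1000 cells/well, compounds up to 22.9 uM final. Membrane-potential dye fluorescence (ex 535/em 590) was read; parental cells received 10 uM forskolin + 100 uM RO 20-1724.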
# [13] = target: Guanine nucleotide-binding protein G(i) subunit alpha-1 (Homo sapiens) (UniProt P63096); assay: qHTS Assay for Inhibitors of RGS12 GoLoco Motif Activity (Green Fluorophore) (AID 879);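 also: negative values mean loss of peptide binding seen as reduced polarization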
# Procedure, shortened: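 A drop in FITC polarization marked displacement of the FITC-tagged RGS12 GoLoco peptide (10 nM) from Gαi1 (50 nM). Compounds were incubated 10 min at room temperature in Tris pH 7.5 buffer containing 150 mM NaCl, 0.1 mM GDP and 0.05% NP40; unlabeled peptide titration served as control.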
# [14] = target: Cytochrome P450 3A4 (Homo sapiens) (UniProt P08684); assay: qHTS Assay for Activators of Cytochrome P450 3A4 (AID 885); also: nearly all actives have a fitted effect of over 65% in size
# Procedure, shortened: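 CYP3A4 activity: Luciferin-PPXE O-dealkylation, 25uM substrate, 200mM KPO4, RT throughout. Read-out is luciferase luminescence; higher values reflect activation.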
# [15] = qHTS Assay for Identification of Small Molecule Antagonists for NFkB Signaling Pathway (AID 895; active = well fitted inhibition curve with a large enough effect in the signal ratio, with a control signal flat, not every such curve was filed as active; the % refers to the signal ratio; also: potency is read from the fitted curve at half-maximal effect); settings: NFkB beta-lactamase reporter cells, FRET ratio 460/530; stimulated with 10 pM TNF alpha
# Procedure, shortened: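 ME-180 NFkB-bla cells (beta-lactamase under NFkB response element), plated overnight, treated with compound then 10 pM TNF alpha (about EC50) for 5 hrs at 37 C. LiveBLAzer FRET read at 460/530 nm emission, 405 nm excitation.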
# [16] = target: Muscarinic acetylcholine receptor M1 (Rattus norvegicus) (UniProt P08482); assay: qHTS Assay for Antagonists of Acetylcholine Muscarinic M1 Receptor: Kinetic Measurement of Intracellular Calcium Response (AID 943);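 also: Fluo-4 calcium signal as peak divided by basal fluorescence over 4 min; nearly all actives have a fitted effect of over 75% in size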
# Procedure, shortened: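 Antagonism is measured as inhibition of the carbachol-evoked calcium rise in CHO cells transfected with rat M1. Cells are dye-loaded, exposed to compound for 10 min, then stimulated with 100 nM carbachol (EC80).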
# [17] = target: Pyruvate kinase (Leishmania mexicana) (UniProt Q27686); assay: qHTS Validation Assay for Inhibitors of Leishmania Mexicana Pyruvate Kinase (AID 945)
# Procedure, shortened: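 Pyruvate kinase activity of E451W LmPYK (0.2 nM) was followed as ATP output after 1 h at room temperature with 0.5 mM PEP and 0.1 mM ADP, detected by PKLight luminescence.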
# [18] = target: Pyruvate kinase PKM (Homo sapiens) (UniProt P14618); assay: qHTS Assay for Activators of Human Muscle Pyruvate Kinase (AID 954; active = well fitted curve in the direction sought with a large enough effect, not every such curve was filed as active)
# Procedure, shortened: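 A coupled luminescent readout tracked ATP made from ADP by purified PKM2. Final conditions included 0.1 nM enzyme, PEP and ADP at 0.5 and 0.1 mM, pH 7.2 imidazole buffer with BSA, and a one-hour room-temperature reaction.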
# [19] = target: Alpha-galactosidase A (Homo sapiens) (UniProt P06280); assay: Counterscreen for Glucocerebrosidase Inhibitors: qHTS Assay for Human alpha-Galactosidase at pH 4.5 (AID 992)
# Procedure, shortened: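 Citrate buffer pH 4.5, Tween-20 0.005%. Enzyme 2 nM, substrate 80 uM, 20 min RT. Stop pH 10. Fluorescence Ex 365/Em 440. AC50 by Hill fit.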
# [20] = target: alpha-glucosidase (Oryza sativa, rice) (UniProt Q653V4); assay: Counterscreen for Glucocerebrosidase Inhibitors: qHTS Assay for Rice alpha-Glucosidase at pH 5.0 (AID 997)
# Procedure, shortened: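 Endpoint fluorogenic assay at pH 5.0: compounds (0.7 nM to 77 uM) titrated against 4 nM rice enzyme and 400 uM 4-MU-alpha-glucoside for 20 min at room temperature; NaOH/glycine stop, read ex 365/em 440 nm, Hill-fitted AC50.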
# Sequence of Phenylethanolamine N-methyltransferase (Homo sapiens) (P11086 whole entry, looked up): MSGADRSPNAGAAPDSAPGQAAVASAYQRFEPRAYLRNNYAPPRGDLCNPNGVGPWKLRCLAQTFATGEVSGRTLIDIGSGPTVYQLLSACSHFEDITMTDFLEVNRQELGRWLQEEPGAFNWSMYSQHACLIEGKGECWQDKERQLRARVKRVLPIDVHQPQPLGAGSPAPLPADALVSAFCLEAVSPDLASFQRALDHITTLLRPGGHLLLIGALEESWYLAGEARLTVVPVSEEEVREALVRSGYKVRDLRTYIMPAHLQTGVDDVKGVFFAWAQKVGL
# Sequence of Catechol O-methyltransferase (Homo sapiens) (P21964 whole entry, looked up): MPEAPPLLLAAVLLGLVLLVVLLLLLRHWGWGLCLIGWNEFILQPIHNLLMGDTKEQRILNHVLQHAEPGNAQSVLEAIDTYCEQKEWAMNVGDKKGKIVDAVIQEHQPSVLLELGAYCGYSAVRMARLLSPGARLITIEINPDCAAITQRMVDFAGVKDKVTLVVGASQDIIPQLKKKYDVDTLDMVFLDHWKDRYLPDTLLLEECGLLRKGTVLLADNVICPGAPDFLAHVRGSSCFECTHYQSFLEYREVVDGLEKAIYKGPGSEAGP
# Sequence of Glucocorticoid receptor (Homo sapiens) (P04150 whole entry, looked up, the tested form may be a part): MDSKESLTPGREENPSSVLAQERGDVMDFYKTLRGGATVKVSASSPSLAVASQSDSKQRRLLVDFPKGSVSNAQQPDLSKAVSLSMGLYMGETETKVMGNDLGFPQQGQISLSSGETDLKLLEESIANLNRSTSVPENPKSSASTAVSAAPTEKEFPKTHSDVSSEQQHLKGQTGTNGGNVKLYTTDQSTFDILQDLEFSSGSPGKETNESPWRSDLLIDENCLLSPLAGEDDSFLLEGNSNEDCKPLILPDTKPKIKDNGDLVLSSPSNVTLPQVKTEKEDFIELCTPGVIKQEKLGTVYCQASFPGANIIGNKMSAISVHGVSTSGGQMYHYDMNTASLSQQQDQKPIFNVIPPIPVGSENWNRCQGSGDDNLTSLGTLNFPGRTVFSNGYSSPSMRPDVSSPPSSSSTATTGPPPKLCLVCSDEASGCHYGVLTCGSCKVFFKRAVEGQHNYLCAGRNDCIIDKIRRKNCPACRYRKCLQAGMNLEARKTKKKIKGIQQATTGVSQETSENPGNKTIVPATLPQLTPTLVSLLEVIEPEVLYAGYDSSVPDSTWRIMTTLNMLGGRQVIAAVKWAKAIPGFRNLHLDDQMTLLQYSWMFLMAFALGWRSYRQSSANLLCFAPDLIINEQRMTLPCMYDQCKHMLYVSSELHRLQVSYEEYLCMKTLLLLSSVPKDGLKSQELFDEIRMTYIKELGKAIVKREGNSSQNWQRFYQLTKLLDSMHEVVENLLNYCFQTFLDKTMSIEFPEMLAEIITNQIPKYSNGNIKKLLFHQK
# Sequence of Nicotinamide N-methyltransferase (Homo sapiens) (P40261 whole entry, looked up): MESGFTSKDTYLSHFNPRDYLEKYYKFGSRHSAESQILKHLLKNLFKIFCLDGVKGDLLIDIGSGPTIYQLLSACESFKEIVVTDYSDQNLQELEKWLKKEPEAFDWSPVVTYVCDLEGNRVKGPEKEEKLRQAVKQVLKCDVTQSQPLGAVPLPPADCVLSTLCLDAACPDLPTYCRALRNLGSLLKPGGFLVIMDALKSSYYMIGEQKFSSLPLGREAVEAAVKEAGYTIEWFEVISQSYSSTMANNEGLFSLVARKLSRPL
# Sequence of Cytochrome P450 3A4 (Homo sapiens) (P08684 whole entry, looked up): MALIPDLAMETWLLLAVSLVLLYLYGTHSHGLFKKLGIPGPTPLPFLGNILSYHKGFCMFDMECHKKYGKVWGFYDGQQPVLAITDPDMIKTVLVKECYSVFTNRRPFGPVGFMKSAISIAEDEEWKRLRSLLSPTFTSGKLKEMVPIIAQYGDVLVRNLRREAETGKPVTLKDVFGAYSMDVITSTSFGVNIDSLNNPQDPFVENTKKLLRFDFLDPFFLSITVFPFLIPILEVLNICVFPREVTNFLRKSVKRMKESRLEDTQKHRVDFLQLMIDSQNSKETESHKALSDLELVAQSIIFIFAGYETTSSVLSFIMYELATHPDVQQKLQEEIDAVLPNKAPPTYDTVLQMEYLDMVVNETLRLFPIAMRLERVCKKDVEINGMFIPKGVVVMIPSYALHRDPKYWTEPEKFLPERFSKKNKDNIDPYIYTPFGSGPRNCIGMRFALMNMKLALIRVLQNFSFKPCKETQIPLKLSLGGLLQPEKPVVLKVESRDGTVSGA
# Sequence of Pyruvate kinase (Leishmania mexicana) (Q27686 2-499 E452W): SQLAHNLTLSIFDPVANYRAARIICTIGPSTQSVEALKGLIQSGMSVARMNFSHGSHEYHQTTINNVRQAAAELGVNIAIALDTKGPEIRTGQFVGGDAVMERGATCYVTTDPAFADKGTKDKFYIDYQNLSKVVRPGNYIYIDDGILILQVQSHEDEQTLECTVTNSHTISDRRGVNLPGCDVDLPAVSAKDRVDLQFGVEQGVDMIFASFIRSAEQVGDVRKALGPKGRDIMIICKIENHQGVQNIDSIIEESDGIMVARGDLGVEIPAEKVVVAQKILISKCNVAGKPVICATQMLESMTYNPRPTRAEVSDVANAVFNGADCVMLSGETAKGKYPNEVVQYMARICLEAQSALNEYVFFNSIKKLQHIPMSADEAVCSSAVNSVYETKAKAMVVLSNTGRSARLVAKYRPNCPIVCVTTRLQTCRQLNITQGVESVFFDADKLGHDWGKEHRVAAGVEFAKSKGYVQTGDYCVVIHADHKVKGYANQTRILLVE
# Sequence of Pyruvate kinase PKM (Homo sapiens) (P14618 whole entry, looked up): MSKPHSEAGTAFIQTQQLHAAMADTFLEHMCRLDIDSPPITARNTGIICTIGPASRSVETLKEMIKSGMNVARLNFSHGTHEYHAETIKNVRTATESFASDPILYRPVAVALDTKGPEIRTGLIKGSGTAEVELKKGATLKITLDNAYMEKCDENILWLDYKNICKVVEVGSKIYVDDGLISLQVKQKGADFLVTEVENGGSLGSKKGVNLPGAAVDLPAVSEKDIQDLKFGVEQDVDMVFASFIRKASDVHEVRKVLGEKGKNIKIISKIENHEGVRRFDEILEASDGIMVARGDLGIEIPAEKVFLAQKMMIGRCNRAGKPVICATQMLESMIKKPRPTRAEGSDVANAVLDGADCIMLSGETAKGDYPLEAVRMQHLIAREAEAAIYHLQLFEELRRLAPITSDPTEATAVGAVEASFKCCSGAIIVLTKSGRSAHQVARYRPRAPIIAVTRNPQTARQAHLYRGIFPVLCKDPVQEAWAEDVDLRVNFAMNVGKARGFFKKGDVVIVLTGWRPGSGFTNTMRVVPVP
# Sequence of Guanine nucleotide-binding protein G(i) subunit alpha-1 (Homo sapiens) (P63096 whole entry, looked up): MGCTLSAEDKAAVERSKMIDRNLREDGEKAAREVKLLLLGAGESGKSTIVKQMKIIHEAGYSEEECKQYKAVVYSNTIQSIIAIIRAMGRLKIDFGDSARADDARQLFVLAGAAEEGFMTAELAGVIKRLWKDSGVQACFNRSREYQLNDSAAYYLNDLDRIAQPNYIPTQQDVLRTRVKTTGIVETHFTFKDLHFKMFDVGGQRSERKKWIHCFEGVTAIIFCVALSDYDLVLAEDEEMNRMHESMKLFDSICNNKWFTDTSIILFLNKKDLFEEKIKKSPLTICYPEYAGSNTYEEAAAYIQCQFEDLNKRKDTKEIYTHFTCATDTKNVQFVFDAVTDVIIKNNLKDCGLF
# Sequence of Alpha-galactosidase A (Homo sapiens) (P06280 whole entry, looked up): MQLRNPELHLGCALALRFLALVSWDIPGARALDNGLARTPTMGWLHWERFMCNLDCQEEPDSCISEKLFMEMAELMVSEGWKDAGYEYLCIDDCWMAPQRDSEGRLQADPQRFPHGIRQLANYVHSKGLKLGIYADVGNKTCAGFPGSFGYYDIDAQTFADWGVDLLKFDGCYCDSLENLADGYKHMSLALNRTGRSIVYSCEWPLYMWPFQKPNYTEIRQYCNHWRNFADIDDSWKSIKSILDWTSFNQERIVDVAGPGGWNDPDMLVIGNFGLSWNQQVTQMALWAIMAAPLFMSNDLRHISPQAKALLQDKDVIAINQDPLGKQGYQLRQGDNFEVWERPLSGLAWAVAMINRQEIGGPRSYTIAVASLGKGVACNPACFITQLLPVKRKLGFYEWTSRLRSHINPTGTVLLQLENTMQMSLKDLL
# Sequence of Cytochrome P450 1A2 (Homo sapiens) (P05177 whole entry, looked up): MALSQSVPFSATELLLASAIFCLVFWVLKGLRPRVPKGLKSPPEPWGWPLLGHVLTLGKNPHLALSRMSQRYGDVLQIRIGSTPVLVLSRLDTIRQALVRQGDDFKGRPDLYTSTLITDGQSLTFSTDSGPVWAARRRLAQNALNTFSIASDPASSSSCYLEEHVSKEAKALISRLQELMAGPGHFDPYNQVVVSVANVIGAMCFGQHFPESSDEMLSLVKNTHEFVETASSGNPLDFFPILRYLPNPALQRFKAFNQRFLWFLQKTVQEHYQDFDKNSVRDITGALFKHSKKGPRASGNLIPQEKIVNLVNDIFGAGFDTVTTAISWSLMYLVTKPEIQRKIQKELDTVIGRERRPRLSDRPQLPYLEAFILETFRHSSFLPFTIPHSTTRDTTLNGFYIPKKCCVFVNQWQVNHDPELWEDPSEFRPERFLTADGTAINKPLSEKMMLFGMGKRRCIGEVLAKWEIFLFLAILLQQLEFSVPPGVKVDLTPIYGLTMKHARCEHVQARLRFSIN
# Sequence of Muscarinic acetylcholine receptor M1 (Rattus norvegicus) (P08482 whole entry, looked up): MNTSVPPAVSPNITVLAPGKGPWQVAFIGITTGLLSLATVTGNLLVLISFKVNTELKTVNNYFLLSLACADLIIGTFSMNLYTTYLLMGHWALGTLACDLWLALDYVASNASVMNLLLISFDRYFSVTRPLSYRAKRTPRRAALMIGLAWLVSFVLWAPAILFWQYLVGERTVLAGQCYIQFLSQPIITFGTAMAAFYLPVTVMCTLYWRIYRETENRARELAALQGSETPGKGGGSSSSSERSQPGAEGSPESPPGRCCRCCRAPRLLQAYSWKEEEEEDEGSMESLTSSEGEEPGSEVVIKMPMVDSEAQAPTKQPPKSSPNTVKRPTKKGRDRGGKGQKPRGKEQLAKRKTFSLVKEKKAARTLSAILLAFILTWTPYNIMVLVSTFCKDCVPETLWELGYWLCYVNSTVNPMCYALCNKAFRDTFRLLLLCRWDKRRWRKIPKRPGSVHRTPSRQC
compound,measurement,setting,value
O=C(O)[C@H]1O[C@@H](Oc2cc3oc(-c4ccc(O)cc4)cc(=O)c3c(O)c2O)[C@H](O)[C@@H](O)[C@@H]1O,Potency,[1],inactive
O=C(O)CCc1ccc(O)cc1,Potency,[1],inactive
CC(=O)OC(C)(C)CCC(=O)[C@](C)(O)C1[C@H](O)C[C@@]2(C)C3CC=C4C(C[C@H](O)[C@@H](O)C4(C)C)[C@]3(C)C(=O)C[C@]12C (stereo partly specified),Potency,[1],inactive
S=C(S)O[C@H]1C[C@H]2C[C@@H]1[C@@H]1CCC[C@H]21,Potency,[1],inactive
NC(=O)c1cccc2[nH]c(-c3ccc([C@@H]4CCCN4)cc3F)nc12,activity,[2],-9.14%
same,"activity change, negative = inhibition",[3],-8.18%
same,activity,[4],-23.8%
same,activity,[5],-6.69%
same,Z-AUC,[6],-0.692 (inactive)
same,Z-AUC,[6]; measured here: PEO1 parental Z-AUC,-1.03
same,Z-AUC,[6]; measured here: PEO4 Z-AUC,-0.377
S=C(NCCc1ccccn1)Nc1ccc(Br)cn1,Potency,[1],inactive
CC(C)(C)OC(=O)N[C@H]1CCCCC/C=C\[C@@H]2C[C@@]2(C(=O)NS(=O)(=O)C2CC2)NC(=O)[C@@H]2C[C@@H](OC(=O)N3Cc4cccc(F)c4C3)CN2C1=O,Potency,[1],inactive
CCCCCCCCCCCCCCCCOCCCOP(=O)(O)CO[C@H](CO)Cn1ccc(N)nc1=O,"activity change, negative = cytotoxicity",[1],-5.25% [at 8.35 µM] (inactive)
Cc1ccc(C2Nc3ccccc3C(=O)N2c2ccccc2)s1 (stereo unspecified),Potency,[1],inactive
Nc1cc(F)ccc1NC(=O)/C=C/c1cnn(C/C=C/c2ccccc2)c1,Potency,[1],inactive
Nc1ccccc1NC(=O)c1cnccn1,Potency,[1],inactive
Cc1cn2nc([C@@H]3CCCCN3C(=O)c3cc(Cl)ccc3NS(C)(=O)=O)cc2nc1N1CC[C@H](N)C1,Potency,[1],inactive
O=c1cc(O)cc(/C=C\c2ccc(O)c(O)c2)o1,"activity change, negative = inhibition",[7],-18.8% [at 38 µM] (inactive)
same,Potency,[8],inactive
same,"activity change, negative = inhibition",[9],-13.6% [at 38 µM] (inactive)
same,Potency,[10],> 46 µM (inactive)
same,Potency,[11],> 46 µM (inactive)
same,Potency,[12],inactive
same,Potency,[13],inactive
same,outcome,[14],inactive
same,Potency,[15],1.26 µM (active)
same,Potency,[16],inactive
same,outcome,[17],inactive
same,outcome,[18],inactive
same,outcome,[19],inactive
same,outcome,[20],inactive
same,activity,[2],135%
same,Potency,[3],24.3 µM (active)
same,activity,[4],-15.8%
same,activity,[5],-1.5%
